# LmPK inhibitor – LmPK (Leishmania mexicana) enzyme inhibition | Q27686 | purified LmPK, Kinase-Glo ATP luminescence, 1 h | Potency, µM (series often up to 57.5 µM), hits mostly inhibitors | 290,000 compounds, 0.37% hits
#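 Pyruvate kinase activity monitored as ATP production (luciferase luminescence). Conditions: 0.1 nM enzyme, 0.5 mM PEP, 0.1 mM ADP, 1 h, RT; normalized against uninhibited and no-enzyme wells.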
# FBPA Giardia inh – blocks Giardia fructose-bisphosphate aldolase activity. A8B2U2. purified Giardia FBPA. Potency, µM (titrated, usually from 59.6 µM), most hits filed as inhibitors. 290,000 compounds, 0.71% hits. AID 2451; further: nearly all actives have a fitted effect of over 55% in size
# Target sequence (A8B2U2 whole entry, looked up): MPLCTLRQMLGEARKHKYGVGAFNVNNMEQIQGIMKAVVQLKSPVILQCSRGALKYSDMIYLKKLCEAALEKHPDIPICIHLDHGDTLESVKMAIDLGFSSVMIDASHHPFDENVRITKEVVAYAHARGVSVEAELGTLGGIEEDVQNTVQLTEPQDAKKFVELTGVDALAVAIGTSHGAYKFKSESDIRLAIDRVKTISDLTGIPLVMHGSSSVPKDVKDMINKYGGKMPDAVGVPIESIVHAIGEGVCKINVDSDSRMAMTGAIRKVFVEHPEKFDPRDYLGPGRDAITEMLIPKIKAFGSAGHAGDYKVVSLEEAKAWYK
#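 Giardia FBPA (40 nM reagent) was preincubated 10 min at RT with compound (up to 57.5 uM final), then substrate plus GAPDH/TPI/NAD/arsenate coupling system with diaphorase/resazurin was added; resorufin fluorescence (525/598 nm) was read after 20 min.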
# Sm TGR inh – S. mansoni TGR enzyme inhibition; Potency, µM (series often up to 114 µM), usual class: inhibitors; purified TGR, DTNB reduction, TNB absorbance 405 nm; 360,000 compounds, 3% hits; AID 485364; further: nearly all actives have a fitted effect of over 60% in size
#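 First, TGR (20 nM dispensed) and NADPH were mixed with compound. Second, a 15 min room-temperature incubation followed. Third, further NADPH and then DTNB were added to start the reaction. Finally, TNB absorbance was monitored kinetically.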
# Shiga inhibitor – inhibitors of Shiga toxin in Vero cells; Vero cells, Shiga toxin protein synthesis inhibition reporter; inhibition, % at 38.7 µM; 290,000 compounds, 9.2% hits; in the data active means inhibition mostly above about 28%, no sharp cut-off; inactive means mostly below about 43%
# Tb PYK inh – T. brucei pyruvate kinase inhibition; Q57TT1; TbPYK enzyme, Kinase-Glo Plus ATP luminescence, 45 min; Potency, µM (highest dose often 76.8 µM), actives largely listed as inhibitors; 410,000 compounds, 0.12% hits; further: nearly all actives have a fitted effect of over 50% in size
#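 Activity of T. brucei pyruvate kinase was followed by Kinase-Glo Plus luminescence after the enzyme reacted 45 min at room temperature with 130 uM ADP (final) and substrate. Test compounds were added before ADP at multiple concentrations.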
# CHX counter – counter-screen for Shiga toxin inhibitors: cycloheximide protein synthesis inhibition; cell reporter, cycloheximide protein synthesis inhibition counterscreen; max response, %; 300,000 compounds, 12% hits; AID 2314; in the data active means max response mostly above about 13%, no sharp cut-off; inactive means mostly below about 14%; further: read at 38.3 µM for the half of the compounds with a filed dose
# A number is an active result; . = inactive; ? = inconclusive; / = no result given; [ ] = dose if it differs, or a comment. The entries come from a sample that favours hits as a whole. Unless noted, the call rests on the fitted dose curve; in most records, active means well fitted curve in the direction sought with a large enough effect; inconclusive means small, poorly fitted or top-dose-only effect, or another doubt; inactive means no such curve, though single readings can be large; an effect the other way counts as inactive or inconclusive.
SMILES,LmPK inhibitor,FBPA Giardia inh,Sm TGR inh,Shiga inhibitor,Tb PYK inh,CHX counter
Cc1sc(NC(=O)c2ccco2)c(CN2CCN(c3ccccn3)CC2)c1C,.,.,.,.,.,32.4
Oc1[nH]c2ccccc2c1N=Nc1cccc(Cl)c1,.,.,.,34,.,28
O=C(CC1CCCCC1)NCCOc1ccccc1,.,.,.,50,.,9.7
CC(C)=CC(=O)NCCc1ccccc1,.,.,.,92.6,.,45.4
COc1ccc(C)cc1C(=O)CCC(=O)Nc1ccccc1N1CCOCC1,.,.,22µM,.,.,.
CCn1c(=O)cc(OCC(=O)NCc2ccco2)c2ccccc21,.,.,?,.,.,.
CC(=O)c1ccc(Oc2cc(C)nc(N3CCOCC3)n2)cc1,.,.,.,.,.,12.6
O=C(Nc1ccc(Cl)cc1)OCc1ccccn1,.,.,.,78,.,29
Oc1cccc(-c2c3nc(c(-c4cccc(O)c4)c4ccc([nH]4)c(-c4cccc(O)c4)c4nc(c(-c5cccc(O)c5)c5ccc2[nH]5)CC4)C=C3)c1,/,/,/,/,.,/
CC(=O)c1ccc(OCC(=O)Nc2ccc3c(c2)CCC3)cc1,.,.,.,.,.,20
O=C1CCCN1c1ccc(CNS(=O)(=O)c2ccc(F)cc2)cc1,.,.,.,.,.,13.6
O=C(Nc1cccc(F)c1)N1CCCC2(CCN(C(=O)c3csnn3)CC2)C1,/,.,/,/,.,/
O=C(/C=C/Sc1ccc(C(F)(F)F)cn1)c1ccccc1,.,.,89.1µM,.,.,22.2
CCc1ccc(NC(=O)N2CCC(c3ccccc3)C2)cc1 (stereo not drawn),.,.,.,108,.,39
CN(c1ccc(C(=O)NCCSCc2ccco2)cc1)S(C)(=O)=O,.,.,?,41,.,30
Cc1cc2c(cc1S(=O)(=O)NCc1ccc(F)cc1)n(C)c(=O)c(=O)n2C,/,/,.,/,.,/
COC(=O)C1=C(C(=O)OC)[C@@H]2N(C)c3ccc(OC)cc3[C@@]23C[C@@H](C(=O)OC)N(S(=O)(=O)c2ccc(C)cc2)C3=N1,.[11.5 µM],.[12.9 µM],/,/,/,/
CCn1nc(C(=O)N[C@@H](CCSC)c2nc3ccccc3[nH]2)c2ccccc2c1=O,.,.,.,.,.,25
CN(CCCC1CCCC1)C(=O)c1cc(COc2c(F)cccc2F)on1,.,/,.,.,.,.
O=C(/C=C/c1ccccc1)CC(O)(c1ccccc1)C(F)(F)F (stereo not drawn),.,.,28µM,.,.,.
CCOc1ccc(NC(=O)CSc2nccn2C)cc1,.,.,.,48,.,42
Cc1nc(C)c(-c2csc(Nc3ncccc3C)n2)s1,.,.,.,56,.,43
CCC(C)NC(=O)CS(=O)Cc1nc(-c2cccc(OC)c2)oc1C (stereo not drawn),.,.,28µM,.,.,.
CNc1nc(-c2ccc([N+](=O)[O-])cc2)cs1,.,.,.,52.7,.,31.7
COc1ccc(CNC(=O)Cn2nnc3ccccc3c2=O)cc1,.,.,.,60,.,22
SMILES,LmPK inhibitor,FBPA Giardia inh,Sm TGR inh,Shiga inhibitor,Tb PYK inh,CHX counter
COc1cc([N+](=O)[O-])ccc1NC(=O)N1CCN(c2cc(-c3noc(C)n3)ccc2C)CC1,/,/,.,/,.,/
COc1cccc(NC(=O)Nc2nc(-c3ccc(OC)c(OC)c3)cs2)c1,.,.,.,66.6,.,21.8
N#Cc1cnc2sc3ccccc3n2c1=N,.,.,.,50.6,.,47.2
O=C(NCc1ccc(F)cc1)C(C(=O)NCc1ccc(F)cc1)c1ncc(C(F)(F)F)cc1Cl,.,.,.,.,.,.
Fc1ccc(Oc2nccc(-c3ccc(Cl)cc3)n2)cc1,.,.,.,35.8,.,26.1
O=C1CC(N2CCN(c3nc4ccccc4s3)CC2)C(=O)N1Cc1cccs1 (stereo not drawn),.,.,11µM,.,.,.
COc1cc2c(cc1OC)C(c1ccc(N)cc1)=NNC(=O)C2,/,.,/,/,/,/
O=C(NCc1ccccc1)c1cccc(COc2cccc(Cl)c2)c1,.,.,.,.,.,.
CC(C)NC(=O)c1ccc(C(C)C)cc1,.,.,.,.,.,18.1
Cc1cc(=O)oc(C)c1C(=O)OCC(=O)c1ccc2ccccc2c1,.,.,.,52.2,.,29.7
Cc1ccc(NC(=O)c2nnn(-c3cccc(C(F)(F)F)c3)c2N)cc1,.,.,.,.,.,.
CCOc1ccc(N2C(=O)/C(=C/c3ccccn3)SC2=S)cc1,.,.,.,.,.,.
O=C(Nc1ccc2oc(-c3cccnc3)nc2c1)c1cccc(Br)c1,/,/,.,/,.,/
CC(=O)N[C@@H](Cc1ccc(O)cc1)C(=O)N[C@H](C(=O)N[C@@H](C)C(=O)N[C@H](C#N)CC(=O)O)C(C)C,/,/,.,/,/,/
COc1ccc(N2CCN(CC(=O)Nc3ccccc3C(=O)NCc3ccccc3)CC2)cc1,/,/,.,/,.,/
CCOC(=O)c1[nH]c2ccc(OC)cc2c1NC(=O)c1cccc(OC)c1,.,.,.,.,.,.
Cc1cc([N+](=O)[O-])c2c(c1C)C1C=CCC1C(c1ccccn1)N2 (stereo not drawn),.,?,22.4µM,.,/,.
O=C(CC1CCCC1)NCCc1cn2ccccc2n1,.,.,.,.,.,.
COc1cccc(-c2cn3c(n2)sc2cc(C(=O)NCc4cccs4)ccc23)c1,/,/,.,/,.,/
Cc1cc(-c2ccccc2)n2ncc(-c3ccccc3)c2n1,.,.,.,97,.,47
Cc1ccccc1NC(=O)c1cc(C(=O)c2cc(Cl)ccc2O)cn(-c2ccccc2C)c1=O,.,.,.,46.1,.,39.2
Fc1ccc(-c2csc(-c3ccccn3)n2)cc1F,.,.,.,175,.,46
c1nc(NCCN2CCOCC2)c2sc3nc(N4CCOCC4)c4c(c3c2n1)CCC4,.,.,45µM,.,.,.
O=C(Cn1c(=O)oc2cc(S(=O)(=O)N3CCCC3)ccc21)Nc1ccc(F)cc1F,/,/,.,/,.,/
O=S(=O)(CCc1nc2ccccc2o1)c1ccc(Cl)c(Cl)c1,.,.,.,.,.,.
SMILES,LmPK inhibitor,FBPA Giardia inh,Sm TGR inh,Shiga inhibitor,Tb PYK inh,CHX counter
CNC(=O)c1ccsc1NC(=O)c1sc2ccccc2c1Cl,.,.,.,.,.,22
COc1cccc(CN2CCN(Cc3cc4ccccc4o3)CC2CCO)c1 (stereo not drawn),.,.,.,/,.,.
COc1cccc(/C=N/Nc2nn3cnnc3c3ccccc23)c1O,.,.,.,.,.,.
COc1ccc(NC(=O)CC2CCCC2)cc1OC,.,/,.,.,.,.
CC(CC(=O)Nc1ccc2c(c1)c(=O)n(C)n2Cc1ccc(F)cc1)c1ccccc1 (stereo not drawn),/,/,/,/,.,/
CC(C)(C)c1ccc(OCc2ccc(C(=O)N/N=C/c3ccc(O)c(O)c3)cc2)cc1,.,.,.,63.9,.,17.8
CCn1c(SCC(=O)c2ccccc2)nnc1-c1cccc(Cl)c1,/,/,.,/,.,/
